Laboratory results as given in PubChem BioAssay (NCATS).
Results filed as inconclusive are left out. Calls of active or inactive are those of the source. Calls come from the whole dose curve; as a rule, active = well fitted curve in the direction sought with a large enough effect; inconclusive = small, poorly fitted or top-dose-only effect, or another doubt; inactive = no such curve, though single readings can be large; an effect the other way counts as inactive or inconclusive.

Experiments:
[1] = OV-KATE Cancer Cell Toxicity qHTS against the NCATS CANVASS Library (AID 1347345); note: potency is the fitted concentration of half-maximal effect
Method in brief: (§1)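 Cells were seeded at 1000 per well, allowed 4 h at 37 degrees C/5% CO2, then pin-treated with an 11-point compound series. After 72 h, viability was read as CellTiter-Glo luminescence following 15min at room temperature.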

[2] = HPAF-II Cancer Cell Toxicity qHTS against the NCATS CANVASS Library (AID 1347346); note: nearly all actives have a fitted effect of over 55% in size; note: potency is the fitted concentration of half-maximal effect
Method in brief: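 HPAF-II cells were seeded at 1000 cells/well, allowed to settle for 4 h at 37 degrees C, then exposed to compounds in an 11-point series for 72 h. Viability was read by CellTiter-Glo luminescence.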

[3] = UWB1.289 Cancer Cell Toxicity qHTS against the NCATS CANVASS Library (AID 1347347); note: nearly all actives have a fitted effect of over 60% in size; note: potency is the fitted concentration of half-maximal effect
Method in brief: as §1

[4] = OV-SAHO Cancer Cell Toxicity qHTS against the NCATS CANVASS Library (AID 1347348); note: nearly all actives have a fitted effect of over 55% in size; note: potency is the fitted concentration of half-maximal effect
Method in brief: as §1

[5] = Panc-1005 Cancer Cell Toxicity qHTS against the NCATS CANVASS Library (AID 1347349); note: nearly all actives have a fitted effect of over 60% in size; note: potency is the fitted concentration of half-maximal effect
Method in brief: as §1

[6] = SW1088 Cancer Cell Toxicity qHTS against the NCATS CANVASS Library (AID 1347350); note: nearly all actives have a fitted effect of over 75% in size; note: potency is the fitted concentration of half-maximal effect
Method in brief: as §1

[7] = U-118MG Cancer Cell Toxicity qHTS against the NCATS CANVASS Library (AID 1347351)
Method in brief: as §1

[8] = A2780 Cisplatin Sensitive Ovarian Cancer Cell Toxicity qHTS against the NCATS CANVASS Library (AID 1347353); note: nearly all actives have a fitted effect of over 60% in size; note: potency is the fitted concentration of half-maximal effect
Method in brief: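 A2780 cisplatin-sensitive cells (750 per well) were seeded, left 4 h at 37 °C, then pin-dosed in an 11-point series. After 72 h at 37 °C/5% CO2, viability was measured as ATPLite luminescence.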

[9] = HEK293 24hr Apoptosis Induction qHTS against the NCATS CANVASS Library (AID 1347359); note: potency is the fitted concentration of half-maximal effect
Method in brief: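 HEK293 cells, 500 per well, exposed to an 11-point compound series for 24 hours at 37 degrees C. Caspase 3/7 activity read by Caspase-Glo luminescence (DEVD substrate) after 15 min at room temperature.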

[10] = biological target: Luciferin 4-monooxygenase (Photinus pyralis) (UniProt P08659); assay: Firefly luciferase counterscreen qHTS: Assay Interference Panel against the NCATS CANVASS Library (AID 1347363); note: potency is the fitted concentration of half-maximal effect
Method in brief: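 Purified P. pyralis luciferase (0.04 ug/mL, 4x reagent) added to Tris-acetate buffer with 0.013 mM D-luciferin, 0.013 mM ATP and 13.3 mM Mg-acetate; compounds preincubated 15 min, then luminescence read after 5 min, RT.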

[11] = KB-8-5-11 Cancer Cell Toxicity qHTS against the NCATS CANVASS Library (AID 1347364); note: nearly all actives have a fitted effect of over 75% in size; note: potency is the fitted concentration of half-maximal effect
Method in brief: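 KB-8-5-11 cells (500/well) in DMEM + 10% FBS were exposed to compounds in an 11-point qHTS series for 72 hr at 37C, 5% CO2. Viability was read by CellTiter-Glo luminescence.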

[12] = biological target: Nuclear receptor subfamily 1 group I member 3 (Homo sapiens) (UniProt Q14994); assay: qHTS for Constitutive Androstane Receptor (CAR) Antagonist screened against the NCATS CANVASS Library (AID 1347372); note: potency is the fitted concentration of half-maximal effect
Method in brief: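 HepG2 cells stably carrying hCAR and CYP2B6-2.2kb luciferase reporter, 2500 cells/well, compound with 50 nM CITCO agonist for 24hr at 37C. ONE-Glo luminescence measured CAR activity; CellTiter-Fluor read viability.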

[13] = qHTS for Hypoxia signaling pathway (HIF-1) antagonists against the NCATS CANVASS Library (AID 1347374); note: nearly all actives have a fitted effect of over 60% in size; note: potency is the fitted concentration of half-maximal effect
Method in brief: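 HRE-bla ME-180 cells (2,000/well, 0.5% dialyzed FBS) were pre-incubated 5 h, then given an 11-point compound series plus CoCl2 (60 uM solution as added) for 17 h at 37C. CCF4 β-lactamase read (ex 405, em 460/530 nm) after 2 h at RT.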

[14] = qHTS for Hypoxia signaling pathway (HIF-1) agonists against the NCATS CANVASS Library (AID 1347375)
Method in brief: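 HRE-bla ME-180 cells (beta-lactamase reporter under hypoxia responsive element) in 0.5% dialyzed FBS medium, 5 h at 37C, then compound 17 h, 11-point qHTS series. CCF4-AM FRET substrate 2 h RT; 460/530 nm emission read.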

[15] = DH5-alpha competent E. coli microbial cell viability qHTS against the NCATS CANVASS Library (AID 1347377); conditions: outcome: dose series up to 46.1 µM unless noted
Method in brief: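 DH5-alpha E. coli suspension (0.9 OD culture diluted to 0.2 OD) exposed to compounds in an 11-point series, overnight at 37C, 5% CO2. Viability read as ATP by BacTiter-Glo luminescence after 20 min at room temperature.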

[16] = qHTS for activators of Nrf2/ARE signaling pathway screened against the NCATS CANVASS Library (AID 1347391); note: nearly all actives have a fitted effect of over 60% in size; note: potency is the fitted concentration of half-maximal effect
Method in brief: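 ARE-bla HepG2 beta-lactamase reporter cells, 2000 cells/well, were preincubated 5 h, then exposed to compounds (11-point series) for 16 h at 37C. CCF4 fluorescence (ex 405, em 460/530 nm) after 2 h at room temperature.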

[17] = qHTS for activators of dead-cell proteases activity screened against the NCATS CANVASS Library (AID 1347392);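 note: luminescence from protease leaking out of membrane-damaged cells cleaving impermeant substrate; rising signal means more cytotoxicity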
Method in brief: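 HepG2 cells, 2000/well, attached 18 h at 37C, then exposed to compounds (11-point qHTS) for 5 h. Dead-cell protease release read as luminescence from cell-impermeant AAF-aminoluciferin substrate after 15 min at room temperature.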

[18] = qHTS for inhibitors of ER calcium dysfunction: SERCaMP assay screened against the NCATS CANVASS Library (AID 1347393); note: nearly all actives have a fitted effect of over 40% in size; note: potency is the fitted concentration of half-maximal effect
Method in brief: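 SH-SY5Y GLuc-SERCaMP, 1000 cells/well, 4 h attach; cpd 16 h, 37C/5% CO2; thapsigargin (added as 6x 600 nM) 4 h; coelenterazine; luminescence. Reduced reporter release = ER Ca stabilization.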

[19] = test system: NAD(P)H diaphorase (Clostridium kluyveri); assay: Diaphorse counterscreen qHTS: Assay Interference Panel against the NCATS CANVASS Library (AID 1347362)
Method in brief: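 Clostridium kluyveri diaphorase in PBS + 0.01% Tween-20 preincubated 15 min with compounds. Resazurin and NADH then added for 5 min at room temperature in the dark; resorufin fluorescence read (ex 525, em 598).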

[20] = Cytotoxicity qHTS for assessment of Hepg2 cells membrane integrity screened against the NCATS CANVASS Library (AID 1347387)
Method in brief: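 HepG2 cells (2000/well) attached overnight at 37C, then received compounds in an 11-point series at 0.59 nM - 46 uM final for 5 hr. LDH release was detected fluorometrically (ex 560/em 590 nm) with CytoTox-ONE reagent after 10 min at room temperature.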

Measured: Potency

Luciferin 4-monooxygenase (Photinus pyralis), sequence (P08659 whole entry, looked up): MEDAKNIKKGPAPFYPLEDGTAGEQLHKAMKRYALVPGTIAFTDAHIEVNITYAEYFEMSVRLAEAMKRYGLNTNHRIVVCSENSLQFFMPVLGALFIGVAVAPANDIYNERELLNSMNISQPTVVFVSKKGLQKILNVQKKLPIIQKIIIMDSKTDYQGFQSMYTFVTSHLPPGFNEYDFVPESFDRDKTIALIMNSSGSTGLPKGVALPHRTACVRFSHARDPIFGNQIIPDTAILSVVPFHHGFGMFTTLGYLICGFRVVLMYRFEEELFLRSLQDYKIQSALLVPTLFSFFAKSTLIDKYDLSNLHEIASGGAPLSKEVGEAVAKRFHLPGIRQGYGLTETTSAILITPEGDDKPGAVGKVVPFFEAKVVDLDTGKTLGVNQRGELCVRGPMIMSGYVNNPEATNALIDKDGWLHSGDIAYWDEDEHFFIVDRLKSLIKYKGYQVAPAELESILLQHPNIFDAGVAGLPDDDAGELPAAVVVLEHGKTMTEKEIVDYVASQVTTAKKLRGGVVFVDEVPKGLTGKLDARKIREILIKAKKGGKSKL
Nuclear receptor subfamily 1 group I member 3 (Homo sapiens), sequence (Q14994 whole entry, looked up): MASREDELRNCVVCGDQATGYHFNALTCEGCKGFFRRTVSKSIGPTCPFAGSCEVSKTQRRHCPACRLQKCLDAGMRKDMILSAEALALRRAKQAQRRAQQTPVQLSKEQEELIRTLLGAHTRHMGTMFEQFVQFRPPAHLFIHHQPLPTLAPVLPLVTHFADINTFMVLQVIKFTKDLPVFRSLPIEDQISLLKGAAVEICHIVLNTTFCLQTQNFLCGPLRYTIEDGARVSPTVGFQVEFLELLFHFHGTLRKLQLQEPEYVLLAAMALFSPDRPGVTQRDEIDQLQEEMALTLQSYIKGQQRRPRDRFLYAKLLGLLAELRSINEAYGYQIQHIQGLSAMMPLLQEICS

O=Cc1ccc2n1C[C@]1(C[C@H](O)[C@@H](CO)O1)OC2
not listed: [19] | [20]
inactive: all other assays above

C/C(=C\[C@@H](C)CC/C=C/CC/C=C/C(=O)O)[C@@H](O)[C@H](C)C(=O)CCCC1CC(=O)NC(=O)C1
not listed: [12] | [14]
inactive: all other assays above

C[C@@H]1CC[C@]2(C(=O)O)CC[C@]3(C)C(=C2[C@H]1C)CC[C@@H]1[C@@]2(C)CC[C@H](O)C(C)(C)[C@@H]2CC[C@]13C
active: [4] 11.8 µM | [5] 21.1 µM | [6] 23.7 µM
not listed: [1] | [2] | [3] | [7] | [10] | [13] | [14]
inactive: all other assays above

C/C(=C\[C@H](C)C(=O)C[C@H](O)CC1CC(=O)NC(=O)C1)[C@@H]1OC(=O)CCCC/C=C/C[C@@H](O)[C@@H]1C
active: [8] 2.35 µM | [13] 4.72 µM
inactive: [6] | [9] | [11] | [15] | [17] | [18]

O=C1CC(c2ccc(O)cc2)Oc2ccccc21 (stereo not given)
active: [3] 3.75 µM | [4] 13.3 µM | [10] 5.44 µM | [18] 34.3 µM
not listed: [8] | [15] | [16] | [19]
inactive: all other assays above

C=CC(C)(C)C(=O)[C@@H](C)[C@@H]1CC[C@@](C)(C=C)O1
not listed: [9] | [19]
inactive: all other assays above

CN1CC[C@@]2([C@@]34CCN(C)[C@@H]3Nc3ccccc34)c3ccccc3N[C@@H]12
not listed: [9] | [15] | [17] | [18]
inactive: all other assays above

C=C(C)C(=O)O[C@H]1C[C@@]2(C)OC(=CC2=O)/C(C)=C\[C@H]2OC(=O)C(=C)[C@H]12
inactive: [19] | [15]
active: [1] 2.11 µM | [2] 6.68 µM | [3] 9.41 µM | [4] 5.29 µM | [5] 1.88 µM | [6] 6.68 µM | [8] 0.662 µM | [9] 2.96 µM | [11] 2.96 µM | [12] 11.7 µM | [13] 1.67 µM | [18] 0.216 µM

C/C=C(/CO)C(=O)O[C@@H]1[C@H](O)[C@@H](C(=O)OC)O[C@@H]2C[C@H]3OC(n4cnc5c(N)ncnc54)[C@H](OC)[C@H]3O[C@@]12O (stereo not given in full)
active: [16] 18.6 µM
inactive: all other assays above

CCC(C)=C1OC(=O)[C@H](C)[C@H](O)[C@H](Cc2cccnc2)NC(=O)C(NC(=O)c2ncccc2O)C(C)OC1=O (stereo not given in full)
not listed: [9] | [12] | [13] | [15] | [17] | [18] | [19]
inactive: all other assays above

C=C[C@@]1(C)CC[C@@H]([C@H](C)C(C)=O)O1
not listed: [9] | [10] | [12]
inactive: all other assays above

C[C@@]1(CCC(=O)Nc2c(O)ccc(C(=O)O)c2O)C(=O)C=C[C@]23C[C@H]4C[C@H](O[C@@]4(C)C2)C31 (stereo not given in full)
not listed: [9] | [17] | [20]
inactive: all other assays above

COc1ccc(-c2oc3cc(OC)cc(OC)c3c(=O)c2O)cc1
active: [3] 18.8 µM | [13] 0.472 µM
not listed: [6] | [8] | [9] | [11] | [12] | [14] | [18]
inactive: all other assays above

COC(=O)[C@]1([C@H]2CCC(=O)O2)CC(=O)c2c(O)cc(C)cc2O1
not listed: [20]
inactive: all other assays above
